Among the data in the antibiotic and cytotoxicity screens of Wong et al. (2023) are cytotoxicity call values, retold here.

Structures are written as SMILES. Among all 39,000 compounds or so, about 3,300 (8.5%) were called active. Many of the other results were omitted from the sample, so actives are more common in it than they were.

The subject of the test is HepG2. Nature of the test: cytotoxicity call (relative viability < 0.9). The note with it: 10 µM.
Turning to `C[C@@H]1CCCCO[C@H](CN(C)C(=O)c2ccccc2)[C@@H](C)CN([C@@H](C)CO)C(=O)c2cc(NC(=O)Nc3ccc4c(c3)OCO4)ccc2O1`, the cytotoxicity call is “inactive”.

`Cc1noc(C)c1NC(=O)Nc1cccc2c1O[C@@H](CN(C)S(=O)(=O)c1cn(C)cn1)[C@@H](C)CN([C@H](C)CO)C2=O`: the cytotoxicity call is “inactive”. On to `C[C@H](CO)N1C[C@H](C)[C@@H](CN(C)Cc2ccncc2)Oc2c(NC(=O)c3cnccn3)cccc2C1=O`, for which the cytotoxicity call is “inactive”.

As for `O=C(CN1CCOCC1)NCC[C@H]1CC[C@@H](NS(=O)(=O)c2ccc(F)cc2)[C@H](CO)O1`, the cytotoxicity call is “inactive”. For `O=C(COc1ccccc1)N1CCNC1=O`, the cytotoxicity call is “inactive”. With `CC(C)NC(=O)N(C)C[C@@H]1Oc2ccc(NS(=O)(=O)c3ccc(Cl)cc3)cc2C(=O)N([C@@H](C)CO)C[C@H]1C`, the cytotoxicity call is “inactive”.

Turning to `C[C@@H]1CN([C@@H](C)CO)C(=O)c2cccc(NC(=O)Nc3cccc4ccccc34)c2O[C@H]1CN(C)S(=O)(=O)c1ccc2ncsc2c1`, the cytotoxicity call is “inactive”. On to `COCC#Cc1ccc2c(c1)O[C@H](CN(C)S(=O)(=O)c1ccc(C)cc1)[C@@H](C)CN([C@H](C)CO)S2(=O)=O`, for which the cytotoxicity call was “inactive”. With `C[C@@H]1CN([C@@H](C)CO)C(=O)c2cc(NC(=O)C3CCCCC3)ccc2O[C@@H](C)CCCCO[C@H]1CN(C)CC1CCCCC1`, the cytotoxicity call is “active”.

`C[C@@H]1CN([C@@H](C)CO)C(=O)c2cccc(NS(=O)(=O)c3cn(C)cn3)c2O[C@@H]1CN(C)S(C)(=O)=O`: the cytotoxicity call is “inactive”. As to `Cc1ccc(S(=O)(=O)N(C)C[C@H]2Oc3ccc(NS(=O)(=O)c4ccc(F)cc4)cc3CC(=O)N([C@@H](C)CO)C[C@@H]2C)cc1`, the cytotoxicity call is “active”. For `C[C@@H]1CN([C@H](C)CO)C(=O)c2cc(NS(=O)(=O)c3ccccc3)ccc2O[C@H]1CN(C)Cc1ccc(-c2ccccc2)cc1`, the cytotoxicity call is “inactive”. To `C=CCn1c(O)c(C#N)c(C)cc1=O` belongs “inactive”; to `COc1ccc(-c2oc3cc(OC)c(OC)c(OC)c3c(=O)c2OC)cc1OC`, “active”.
